Consider 24 molecules from PubChem BioAssay (NCATS).

Inconclusive results are not listed. Values without a mark were called inactive. Activity calls are given as the source filed them. Calls follow the shape of the dose curve; as a rule, active = well fitted curve in the direction sought with a large enough effect; inconclusive = small, poorly fitted or top-dose-only effect, or another doubt; inactive = no such curve, though single readings can be large; an effect the other way counts as inactive or inconclusive.

Assay [1] is described as follows: Quantitative highthroughput screen to assess conditional lethalithy of NOMO1 cells grown in RPMI1640 with dialyzed fetal bovine serum (RPMI+ds) (AID 1963877). Also: nearly all actives have a fitted effect of over 30% in size. Also: potency is read from the fitted curve at half-maximal effect.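 As to viability: series mostly up to about 46 µM; 100% = DMSO control wells and 0% = empty wells.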 In a few lines: (§1)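 Each medium arm—HPLM with 10% dialyzed FBS, or RPMI1640 with 5 mM glucose and 10% untreated or dialyzed FBS—was screened against an 11-point, 3-fold compound titration for 48 h at 37 °C, with CellTiter-Glo luminescence as endpoint.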

Assay [2] is described as follows: Quantitative highthroughput screen to assess conditional lethalithy of NOMO1 cells grown in Human Plasma-Like Medium with dialyzed fetal bovine serum (HPLM+ds) (AID 1963878). Also: nearly all actives have a fitted effect of over 35% in size. Also: potency is read from the fitted curve at half-maximal effect.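 As to viability: 100% = DMSO wells and 0% = empty wells on each plate.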 In a few lines:
as §1

The nature of assay [3]: Quantitative highthroughput screen to assess conditional lethalithy of P12 Ichikawa cells grown in Human Plasma-Like Medium with dialyzed fetal bovine serum (HPLM+ds) (AID 1963879). Also: nearly all actives have a fitted effect of over 35% in size. Also: potency is read from the fitted curve at half-maximal effect. As to viability: series mostly up to about 46 µM. Conditions: Potency: viability. The gist of the method:
as §1

A short description of assay [4]: Quantitative highthroughput screen to assess conditional lethalithy of P12 Ichikawa cells grown in RPMI1640 with dialyzed fetal bovine serum (RPMI+ds) (AID 1963880). Also: nearly all actives have a fitted effect of over 35% in size. Also: potency is read from the fitted curve at half-maximal effect.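 As to viability: 100% = DMSO wells and 0% = empty wells on each plate.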 Conditions: Potency: P12-Ichikawa viability. The gist of the method: as §1
Assay [5] is described as follows: Quantitative highthroughput screen to assess conditional lethalithy of P12 Ichikawa cells grown in RPMI1640 with untreated serum (RPMI+s) (AID 1963881). Also: nearly all actives have a fitted effect of over 35% in size. Also: potency is read from the fitted curve at half-maximal effect.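 As to viability: series mostly up to about 46 µM; 100% = DMSO wells and 0% = empty wells without cells.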 Conditions: Potency: viability. In a few lines: as §1
The nature of assay [6]: Quantitative highthroughput screen to assess conditional lethalithy of SEM cells grown in RPMI1640 with unreated serum (RPMI+s) (AID 1963883). Also: nearly all actives have a fitted effect of over 35% in size. Also: potency is read from the fitted curve at half-maximal effect.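 As to viability: 100% = DMSO wells and 0% = empty wells without cells.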 In a few lines: as §1
Assay [7] can be described thus: Quantitative highthroughput screen to assess conditional lethalithy of SEM cells grown in Human Plasma-Like Medium with dialyzed fetal bovine serum (HPLM+ds) (AID 1963882). Also: nearly all actives have a fitted effect of over 35% in size. Also: potency is read from the fitted curve at half-maximal effect. As to viability: series mostly up to about 46 µM. The gist of the method: as §1
Assay [8] in a line: Quantitative highthroughput screen to assess conditional lethalithy of SEM cells grown in RPMI1640 with dialyzed fetal bovine serum (RPMI+ds) (AID 1963884). Also: nearly all actives have a fitted effect of over 35% in size. Also: potency is read from the fitted curve at half-maximal effect.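 As to viability: series mostly up to about 46 µM; 100% = DMSO control wells and 0% = empty wells without cells.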 The gist of the method: as §1
A short description of assay [9]: Cellular viability qHTS for adrenocortical cancer (ACC) cell line SW-13 (AID 1963989).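 Also: cells grown in serum-free medium with ITS supplement; % is scaled to controls: 0 for no effect and ±100 for the full control effect; nearly all actives have a fitted effect of over 65% in size.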 Conditions: SW-13 ACC cells viability, CellTiter-Glo, 48 h; activity (max response): active compounds read low. In a few lines: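 Here, serum-free SW-13 cultures were dosed up to 46 uM. Following 48 h, ATP-dependent luminescence (CellTiter-Glo) reported viable cells, and logistic modeling produced IC50 values.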

Assay [10] in a line: Cellular viability qHTS for adrenocortical cancer (ACC) cell line NCI-H295R (AID 1963990). Also: nearly all actives have a fitted effect of over 60% in size. Also: potency is read from the fitted curve at half-maximal effect. In a few lines: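 Viability of NCI-H295R after 48 h of treatment (final up to 46 uM) measured through cellular ATP luminescence.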

Consider `CCC(=C(CC)c1ccc(O)cc1)c1ccc(O)cc1`, for which the Potency result in assay [1], in assay [2], in assay [3], in assay [4], in [5] and in assay [6] was “inactive” each time.
Consider `CC1(C)C(=O)N(CCN2CCC(C(=O)c3ccc(F)cc3)CC2)c2ccccc21`, for which, in assay [1], the Potency was 18.7 µM (active). Moreover, the Potency result in [3], in [5], in assay [7], in assay [6] and in assay [8] was “inactive” throughout.
On to `CC(C)(C)OC(=O)CN(Cc1ccc(Cl)cc1)Cc1ccc([N+](=O)[O-])s1`, for which the Potency entry in [1], in assay [5] and in [10] was “inactive” throughout. Also, in assay [9], the activity (max response) is -11.1%.
As to `COCCCCC(=NOCCN)c1ccc(C(F)(F)F)cc1`, in assay [2], the Potency is 18.7 µM (active). Besides, in [3], the Potency entry was “inactive”.
In the case of `CC(=O)Nc1sc2c(c1-c1nc3ccccc3s1)CNC2`, the Potency entry in [2] and in assay [3] was “inactive” in each case. For the same molecule, the Potency in [5] is 16.6 µM (active); in assay [7], 18.7 µM (active); in assay [8], 18.7 µM (active).
Take `CC(C)N1[N]C(=C2C=c3cc(O)ccc3=N2)c2c(N)ncnc21`: the Potency in assay [1] was 7.43 µM (active); in assay [2], 0.935 µM (active); in assay [7], 1.48 µM (active); in [6], 2.96 µM (active); in assay [8], 2.64 µM (active).
`Cn1cc(-c2cnn3c(N)c(Br)c([C@H]4CCCNC4)nc23)cn1`: the Potency in assay [2] was 1.32 µM (active); in assay [3], 2.96 µM (active); in assay [5] it was 2.64 µM (active); in [7] it was 0.935 µM (active); in [6], 2.35 µM (active); in assay [8], 1.05 µM (active).
On to `NCc1c[nH]c(=S)n1[C@H]1CCc2c(F)cc(F)cc2C1`, for which the Potency entry in assay [1], in assay [3], in [5] and in assay [10] was “inactive” each time. The activity (max response) in [9] is -7.85%.
As to `N#Cc1ccc(NC(=O)Nc2ccccc2Br)c2n[nH]nc12`, the Potency result in assay [1], in [5], in assay [7], in assay [6], in assay [8] and in assay [10] was “inactive” in each case. The activity (max response) in assay [9] is -2.82%.
Turning to `Cc1ccc(NC(=O)Nc2cc(C(F)(F)F)ccc2F)cc1Nc1ccc2c(c1)NC(=O)C2=Cc1ccc[nH]1`, the Potency in [1] is 20.9 µM (active); in assay [7] it was 18.7 µM (active); in assay [6], 18.7 µM (active).
Consider `CC(=Cc1ccccc1)C=C1SC(=S)N(CC(=O)O)C1=O`, for which the Potency entry in assay [1], in [3], in [4], in assay [5] and in assay [8] was “inactive” each time. Further, the Potency in [6] was 5.9 µM (active).
Consider `CC(C)N(C[C@H]1O[C@@H](n2cnc3c(N)ncnc32)[C@H](O)[C@@H]1O)C1CC(CCc2nc3ccc(C(C)(C)C)cc3[nH]2)C1` (some centres undefined), for which the Potency in assay [2] was 5.88 µM (active); in assay [3], 1.05 µM (active); in [4] it was 3.71 µM (active); in assay [6], 1.05 µM (active); in [8], 11.7 µM (active). Further, the activity (max response) in [9] is 7.65%. The Potency result in [10] is “inactive”.
As to `OCC(O)C(O)C(O)CO` (centres undefined), the Potency entry in [2], in assay [3], in assay [4] and in assay [5] was “inactive” in each case.
`CCOc1cc(C=C2C(=O)N(c3ccccc3)N=C2C)cc(Cl)c1OCC(=O)OC`: the Potency result in assay [2], in assay [3], in assay [4] and in [5] was “inactive” in each case.
Turning to `O=C1Nc2ccc(Cl)cc2C(C#CC2CC2)(C(F)(F)F)O1` (centres undefined), the Potency result in [1], in assay [2], in [7] and in assay [6] was “inactive” in each case.
As for `C=CCc1cccc(C=NNC(=O)CN2CCN(Cc3ccccc3)CC2)c1O`, the Potency was 16.6 µM (active) in assay [1]; 18.7 µM (active) in assay [2]; 14.8 µM (active) in assay [5]; 10.5 µM (active) in assay [7]; 16.6 µM (active) in assay [6]; 8.33 µM (active) in [8].
With `Cc1c(-c2cccc3c(CCCOc4cccc5ccccc45)c(C(=O)O)n(Cc4cccnc4)c23)c(COc2ccc(N3CCN([S+](=O)([O-])N(C)C)CC3)cc2)nn1C`, the Potency entry in [1], in assay [3], in assay [4] and in assay [5] was “inactive” each time.
For `CC[C@H](CO)Nc1nc(NCc2ccccc2)c2ncn(C(C)C)c2n1`, the Potency result in assay [1], in assay [3], in assay [5] and in assay [7] was “inactive” each time. Moreover, the Potency in assay [10] was 31.6 µM (active).
As for `O=c1cc(-c2ccc(O)cc2)oc2cc(O)cc(O)c12`, the Potency in assay [1] was 18.7 µM (active). Besides, the Potency entry in assay [4], in assay [7] and in assay [6] was “inactive” each time. Moreover, in assay [9], the activity (max response) is -18.3%.
With `CC=CCC=CCCC(=O)[C@H]1O[C@@H]1C(N)=O`, the Potency result in assay [1], in assay [4] and in assay [5] was “inactive” throughout.
Regarding `CCC1=C[C@@H]2CN(C1)Cc1c([nH]c3ccccc13)[C@@](C(=O)OC)(c1cc3c(cc1OC)N(C)[C@@H]1[C@@](O)(C(=O)OC)[C@H](OC(C)=O)[C@]4(CC)C=CCN5CC[C@]31[C@@H]54)C2`, the Potency in assay [1] is 0.0743 µM (active); in [3] it was 0.0372 µM (active); in assay [5], 0.0209 µM (active); in assay [7], 0.059 µM (active); in [6], 0.0209 µM (active).
With `CNC(=O)c1cc(COc2nnc(Nc3ccc(Cl)cc3)c3ccoc23)ccn1`, the Potency result in [1], in assay [3] and in assay [4] was “inactive” in each case. The Potency was 16.6 µM (active) in assay [7] and 12.6 µM (active) in [10]. The activity (max response) in assay [9] was -21.4%.
Regarding `COC1=C2C[C@@H](C)C[C@H](OC)[C@@H](O)[C@@H](C)C=C(C)[C@H](OC(N)=O)[C@@H](OC)C=CC=C(C)C(=O)NC(=CC1=O)C2=O`, the results for the Potency in assay [1], in assay [2] and in assay [7] were 20.9 µM (active), 18.7 µM (active) and 8.33 µM (active), respectively.
Regarding `COc1ccc2nc(S(=O)Cc3ncc(C)c(OC)c3C)[nH]c2c1` (centres undefined), the Potency entry in assay [1], in assay [3], in assay [4], in assay [7], in assay [6] and in assay [8] was “inactive” throughout. Besides, the Potency result in assay [10] is “inactive”. For the same molecule, the activity (max response) in assay [9] was -12.3%.
